Values joined by “and” are separate entries in the source; they are usually repeats but may differ in a detail not shown here. Equal entries are not always repeated. The panel holds about 83,000 compounds, 20% with a hit somewhere; the sample as a whole holds those more often.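 Activity criterion: percent growth below 10, measured after cells in 96-well plates were exposed to a single compound concentration for 48 hours.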 Active and inactive are the calls of the source.
Key:
Assay in all cases: NCI-60 one-dose screen, 48 h (100 = growth as untreated, 0 = no growth, -100 = all killed)
Settings in all cases: 10 µM unless noted
DU-145 prostate = system: DU-145 prostate
K-562 leukemia = system: K-562 leukemia
MALME-3M melanoma = system: MALME-3M melanoma
MDA-MB-231 breast = system: MDA-MB-231 breast
RXF 393 renal = system: RXF 393 renal
SF-268 CNS = system: SF-268 CNS
SF-295 CNS = system: SF-295 CNS
SF-539 CNS = system: SF-539 CNS
UACC-257 melanoma = system: UACC-257 melanoma
M14 melanoma = system: M14 melanoma

Measured: growth

Cc1ccc(S(=O)(=O)NCN2C(=O)c3ccccc3C2=O)cc1
inactive: DU-145 prostate 125% | K-562 leukemia 106% | MALME-3M melanoma 133% | MDA-MB-231 breast 117% | RXF 393 renal 121% | SF-268 CNS 106% | SF-295 CNS 100% | SF-539 CNS 112% | UACC-257 melanoma 104% | M14 melanoma 109%

Cc1cccc(/C=C\C(=O)c2ccc(Cl)cc2)c1
inactive: DU-145 prostate 114% and 96.5% | K-562 leukemia 77% and 20.5% | MALME-3M melanoma 92.5% | MDA-MB-231 breast 97.6% and 116% | RXF 393 renal 112% and 97.8% | SF-268 CNS 102% and 92.5% | SF-295 CNS 161% and 93.9% | SF-539 CNS 101% | UACC-257 melanoma 105% and 109% | M14 melanoma 94.3% and 91.1%

CCOC(=O)Nc1nc2ccccc2[nH]1
103% (inactive) and 7.77% (active): K-562 leukemia
inactive: DU-145 prostate 121% and 38.4% | MALME-3M melanoma 101% and 52.5% | MDA-MB-231 breast 110% and 64% | RXF 393 renal 118% and 66.3% | SF-268 CNS 115% and 48.8% | SF-539 CNS 105% and 28.5% | UACC-257 melanoma 93.2% and 58% | M14 melanoma 105% and 22.4%
101% (inactive) and 8.06% (active): SF-295 CNS

COc1ccc(/C(C#N)=C/c2ccccn2)cc1
inactive: DU-145 prostate 107% and 120% | K-562 leukemia 101% and 85.6% | MALME-3M melanoma 129% and 134% | MDA-MB-231 breast 107% and 127% | RXF 393 renal 99% and 96.4% | SF-268 CNS 99.1% and 122% | SF-295 CNS 102% and 134% | SF-539 CNS 108% and 106% | UACC-257 melanoma 110% and 112% | M14 melanoma 109% and 111%

S=C1SCN(Cc2ccccc2)CN1Cc1ccccc1
inactive: DU-145 prostate 41.8% | K-562 leukemia 46.4% | MALME-3M melanoma 92.1% | MDA-MB-231 breast 85% | RXF 393 renal 87.1% | SF-268 CNS 73.5% | SF-295 CNS 100% | SF-539 CNS 91.4% | UACC-257 melanoma 95.2% | M14 melanoma 82.3%

CCN(CC)CCOc1ccc(/C=N/Nc2nc3c([nH]2)c(=O)n(C)c(=O)n3C)cc1
inactive: DU-145 prostate 115% and 108% | K-562 leukemia 109% and 103% | MALME-3M melanoma 96.6% and 82.1% | MDA-MB-231 breast 103% and 87.4% | RXF 393 renal 114% and 122% | SF-268 CNS 111% and 102% | SF-295 CNS 113% and 98.7% | SF-539 CNS 97.2% and 95.5% | UACC-257 melanoma 102% and 108% | M14 melanoma 96.7% and 97.6%

CC(C)Oc1ccc2cc(-c3nn(CC4CCNCC4)c4ncnc(N)c34)ccc2c1
60.5% (inactive) and -42.9% (active): MDA-MB-231 breast
43.1% (inactive) and -68.4% (active): K-562 leukemia
39.3% (inactive) and -73.3% (active): RXF 393 renal
inactive: DU-145 prostate 107% and 40.4%
active: UACC-257 melanoma -81.8% | M14 melanoma 5.7% and -84.7%
73.7% (inactive) and -77.1% (active): MALME-3M melanoma
73.1% (inactive) and -83.1% (active): SF-539 CNS
97.8% (inactive) and -54.6% (active): SF-295 CNS
88.4% (inactive) and 1.08% (active): SF-268 CNS

O=C(O)C1(C(=O)O)CCC1.[NH2-].[NH2-].[Pt+2]
94.4% (inactive) and 8.97% (active): MDA-MB-231 breast
inactive: DU-145 prostate 127% and 104% | K-562 leukemia 65.9% | MALME-3M melanoma 86.4% and 94.2% | RXF 393 renal 93.9% | SF-268 CNS 118% and 96.4% | SF-295 CNS 103% and 96.9% | SF-539 CNS 100% and 89% | UACC-257 melanoma 102% and 95.7% | M14 melanoma 99.2% and 104%

Cc1ccc2nc3c(nc2c1)-c1cccc2cccc-3c12
inactive: DU-145 prostate 86.4% | K-562 leukemia 97.5% | MALME-3M melanoma 124% | MDA-MB-231 breast 75.8% | RXF 393 renal 85.2% | SF-268 CNS 89.2% | SF-295 CNS 102% | SF-539 CNS 85.4% | UACC-257 melanoma 106% | M14 melanoma 102%

NC(=S)NN=C1CCC(C2CCCCC2)CC1 (stereo not given)
inactive: DU-145 prostate 96.7% and 103% | K-562 leukemia 89.9% and 89.5% | MALME-3M melanoma 90.6% | MDA-MB-231 breast 94.6% and 93.6% | RXF 393 renal 92.3% and 92.9% | SF-268 CNS 89.9% and 102% | SF-295 CNS 93% and 87.7% | SF-539 CNS 97.1% and 82.8% | UACC-257 melanoma 66.4% and 66.9% | M14 melanoma 92.2% and 85%

ClC/C=C/CSc1ncnc2nc[nH]c12
inactive: DU-145 prostate 110% and 116% | K-562 leukemia 82.1% and 73.3% | MALME-3M melanoma 116% and 95.9% | MDA-MB-231 breast 109% and 96.3% | RXF 393 renal 109% and 141% | SF-268 CNS 103% and 119% | SF-295 CNS 101% and 117% | SF-539 CNS 101% and 103% | UACC-257 melanoma 118% and 104% | M14 melanoma 104% and 103%

COc1cc(-c2nccc3cc4c(cc23)OCO4)cc(OC)c1OC
6.69% (active) and 22.1% (inactive): RXF 393 renal
inactive: DU-145 prostate 51.9% and 30.2% | K-562 leukemia 13.4% and 21% | MALME-3M melanoma 62.2% and 44.7% | MDA-MB-231 breast 40.3% and 48.9% | SF-268 CNS 43.8% and 40.6% | SF-295 CNS 19.2% and 15.7% | SF-539 CNS 19.9% and 18.8% | UACC-257 melanoma 52.8% and 39.3% | M14 melanoma 14% and 23.1%

CC(CN=Cc1ccccc1O)N=Cc1ccccc1O (stereo not given)
inactive: DU-145 prostate 121% and 105% | K-562 leukemia 78.7% and 88.2% | MALME-3M melanoma 124% and 110% | MDA-MB-231 breast 111% and 104% | RXF 393 renal 102% and 91% | SF-268 CNS 108% and 91% | SF-295 CNS 112% | SF-539 CNS 94.9% and 87.9% | UACC-257 melanoma 87.7% and 121% | M14 melanoma 106% and 102%

COc1cc(NS(C)(=O)=O)ccc1Nc1c2ccccc2nc2c(C)cccc12
-3.04% (active) and 29.4% (inactive): MALME-3M melanoma
active: DU-145 prostate -8.9% and 7.58% | K-562 leukemia 8.6% and 7.61% | RXF 393 renal -2.83% and 8.08% | SF-295 CNS -24.8% | SF-539 CNS -35.6% and -30.6%
2.5% (active) and 16.2% (inactive): SF-268 CNS
inactive: MDA-MB-231 breast 36.7% | UACC-257 melanoma 16.1% | M14 melanoma 19.4% and 11.8%

Cc1ccc(-c2noc(CC(=O)c3ccc([N+](=O)[O-])cc3)n2)cc1
inactive: DU-145 prostate 101% | K-562 leukemia 89.1% | MALME-3M melanoma 110% | MDA-MB-231 breast 104% | RXF 393 renal 102% | SF-268 CNS 95.6% | SF-295 CNS 99% | SF-539 CNS 98.2% | UACC-257 melanoma 107% | M14 melanoma 96.5%

COc1ccc(S(=O)(=O)N2CCOCC2)cc1NC(=O)c1[nH]c(C)c2c1CCCCC2=O
inactive: DU-145 prostate 107% and 81.5% | K-562 leukemia 105% and 46.1% | MALME-3M melanoma 103% and 53.9% | MDA-MB-231 breast 110% and 44.6% | RXF 393 renal 109% and 37.7% | SF-268 CNS 98.5% and 72.1% | SF-295 CNS 100% and 60.7% | SF-539 CNS 95.4% and 43.6% | UACC-257 melanoma 101% and 58.7% | M14 melanoma 109% and 102%

From PubChem BioAssay (NCI)
